Measurements: PubChem BioAssay
Active and inactive are the calls of the source. Unless noted, no rule for the calls is given here.

Columns and labels:
[1] = test system: XIP peptide (Xip251-270) binding; assay: XIP fragment 251-270 binding compounds – biochemical, small-molecule microarray, fluorescence 635/667 nm, 0.1 µg/mL protein, primary screen (AID 1182); details: fluorescent protein binding, 635 nm, higher = more signal, called active from +8 up or from −8 down
[2] = test system: XIP peptide (Xip251-270); assay: compounds binding XIP fragment 251-270 – biochemical, small-molecule microarray, fluorescence 635/667 nm, 0.5 µg/mL protein, primary screen (AID 1183); details: fluorescence 635 nm, higher = more signal
[3] = blood-stage malaria parasite viability loss – strain 3D7, DAPI fluorescence, 100 nL, primary screen (AID 1184);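 also: parasites grown inside human red blood cells in medium with human serum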; details: P. falciparum 3D7 growth, 3 d, higher = more signal
[4] = target: Homeobox protein Hox-A13 (Mus musculus) (UniProt Q62424); assay: disruptors of Hoxa13 oligonucleotide interaction – biochemical, fluorescence polarization, labeled oligonucleotide, primary screen (AID 1185); details: Hoxa13:DNA binding, 15 min, higher = more signal, called active from +8 up or from −8 down
[5] = blockers of DNA damage checkpoint Chk1 activation – imaging, HeLa, hydroxyurea, phospho-Chk1 antibody, percent positive cells, primary screen (AID 1186); details: hydroxyurea-induced phospho-Chk1 immunofluorescence imaging, higher = more signal
[6] = blockers of DNA damage checkpoint Chk1 activation – imaging, HeLa, hydroxyurea, phospho-Chk1 nuclear intensity, primary screen (AID 1187); details: hydroxyurea-induced phospho-Chk1 immunofluorescence imaging, higher = more signal

Chain of Homeobox protein Hox-A13 (Mus musculus) (Q62424 whole entry, looked up): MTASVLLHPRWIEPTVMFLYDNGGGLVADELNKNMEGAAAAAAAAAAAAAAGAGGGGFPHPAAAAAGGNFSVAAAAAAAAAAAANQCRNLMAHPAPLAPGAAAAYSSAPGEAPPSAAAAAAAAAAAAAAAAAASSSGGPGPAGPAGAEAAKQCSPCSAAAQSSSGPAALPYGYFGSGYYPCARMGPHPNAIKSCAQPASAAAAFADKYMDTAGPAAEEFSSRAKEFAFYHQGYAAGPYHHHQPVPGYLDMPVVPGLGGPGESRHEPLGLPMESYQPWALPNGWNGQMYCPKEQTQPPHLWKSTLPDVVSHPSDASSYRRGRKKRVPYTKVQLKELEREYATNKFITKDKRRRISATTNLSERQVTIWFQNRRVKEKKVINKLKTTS

Row | Structure (SMILES) | composite z-score [1] | composite z-score [2] | z-score [3] | z-score [4] | z-score [5] | z-score [6]
1 | CC(C)C(=C=CC[C@H](O)c1ccccc1OCCO)CCO | -0.393 (inactive) | 0.81 | -0.305 | -3.12 (inactive) | -0.106 (inactive) | 0.0237 (inactive)
2 | CCCNC(=O)[C@@]1(C)c2ccccc2C(=O)N(C(C)C)[C@H]1c1ccc(CO)cc1 | -0.358 (inactive) | -0.395 | -1.46 | -3.3 (inactive) | -0.017 (inactive) | -0.211 (inactive)
3 | COc1ccc([Si](C)(C)[C@@H]2[C@@H](CCO)O[C@]3(C(=O)N(Cc4ccc(N5C(=O)c6cccc7cccc5c67)cc4)c4ccccc43)[C@H]2C)cc1 | 0.476 (inactive) | 0.596 | -2.68 | -0.946 (inactive) | -0.903 (inactive) | -0.198 (inactive)
4 | COc1ccc([Si](C)(C)[C@@H]2[C@@H](CCO)O[C@]3(C(=O)N(Cc4cccc(N(C=O)c5ccccc5)c4)c4ccccc43)[C@H]2C)cc1 | 1.31 (inactive) | 0.675 | -2.51 | -0.551 (inactive) | -0.79 (inactive) | -0.438 (inactive)
5 | CC[C@@H]1C=C(C(=O)O)[C@H](c2ccc(C(C)C)cc2)N1S(=O)(=O)c1ccc(C)cc1 | 0.719 (inactive) | 0.924 | -0.646 | -5.17 (inactive) | 0.122 (inactive) | -0.118 (inactive)
6 | COc1ccc(C#Cc2ccc3c(c2)[C@]2(C(=O)N3)[C@H](c3ccc(OCCO)cc3)N3[C@H](c4ccccc4)[C@H](c4ccccc4)OC(=O)[C@H]3[C@@H]2C(=O)Nc2nc3ccccc3s2)cc1 | 0.353 (inactive) | 0.522 | -1.3 | 3.34 (inactive) | 0.141 (inactive) | 0.315 (inactive)
7 | C=C[C@H](C)[C@H](O)c1ccc(OCCO)cc1 | -0.199 (inactive) | -0.143 | -0.996 | -0.499 (inactive) | -0.82 (inactive) | -0.216 (inactive)
8 | CO[C@H]1O[C@H](CO)[C@@H](OC(=O)Nc2cccc(F)c2)[C@H](OC(=O)Nc2ccccc2-c2ccccc2)[C@@H]1OC(=O)Nc1ccccc1-c1ccccc1 | 1.37 (inactive) | 0.805 | -2.53 | -1.83 (inactive) | -0.164 (inactive) | 0.217 (inactive)
9 | CN(C)CCCCCCNC(=O)[C@@H]1C[C@@H]2C(=O)N[C@@H](Cc3ccccc3)C(=O)N2[C@@H]1c1cccc(OCCO)c1 | 2.15 (inactive) | 0.809 | 0.526 | -4.13 (inactive) | 0.0258 (inactive) | -0.024 (inactive)
10 | COCCOC(=O)N1C(=O)[C@@]2(c3cc(C#CC4=CCCCC4)ccc31)[C@H](c1ccc(OCCO)cc1)N1[C@H](c3ccccc3)[C@H](c3ccccc3)OC(=O)[C@H]1[C@@H]2C(=O)Nc1nc2ccccc2s1 | -0.166 (inactive) | 0.622 | -1.29 | 3.94 (inactive) | -0.446 (inactive) | -1.1 (inactive)
11 | Cc1cccc(/C=C/C=O)c1 | 0.43 (inactive) | 0.838 | 0.787 | -1.05 (inactive) | 0.381 (inactive) | 0.412 (inactive)
12 | OCCCc1cc[n+](Cc2cccc(OC(F)(F)F)c2)cc1 | 0.307 (inactive) | 0.768 | -1.47 | -3.06 (inactive) | -0.284 (inactive) | -0.678 (inactive)
13 | O=C1OCC=C[C@H]2OC34C=CCN(CCN5CCOCC5)C(=O)[C@H]3N(CCCCCCO)C(=O)[C@@H]4[C@@H]12 (some centres not stated) | 0.304 (inactive) | -0.291 | -0.448 | -7.09 (inactive) | -1.52 (inactive) | -1.21 (inactive)
14 | C=CCOC(=O)[C@@H]1[C@H]2C(=O)O[C@H](c3ccccc3)[C@H](c3ccccc3)N2[C@H](c2ccc(OCCOC(=O)[C@H]3C[C@H]4C(=O)N[C@@H](CC(C)C)C(=O)N4[C@H]3c3cccc(OCCO)c3)cc2)[C@@]12C(=O)Nc1ccc(I)cc12 | 0.559 (inactive) | 0.824 | -1.68 | 2.41 (inactive) | 0.537 (inactive) | 0.273 (inactive)
15 | C=C(/C(=C/C[C@@H](OC(=O)c1ccncc1)c1ccc(CO)o1)c1cc(C(=O)OC)ccc1OC)C(C)C | 0.18 (inactive) | 0.813 | -1.01 | -4.08 (inactive) | -0.471 (inactive) | 0.811 (inactive)
16 | C=CCC(OC(C)=O)[C@@H]1[C@@H](N(Cc2ccc(-c3cccc(C(F)(F)F)c3)o2)C(=O)Cc2ccc(OC)cc2)c2cc(OCCCO)ccc2N1C(=O)Cc1ccc(OC)cc1 (some centres not stated) | -0.343 (inactive) | 0.278 | -2.23 | -3.42 (inactive) | -0.186 (inactive) | -0.0407 (inactive)
17 | NC(=O)[C@@]1(CCS(=O)(=O)c2ccccc2)N=C(c2ccc(OCCCO)cc2)O[C@H]1c1ccccc1 | 1.11 (inactive) | 0.863 | -1.9 | -6.86 (inactive) | 0.0218 (inactive) | 0.56 (inactive)
